This passage reports AC50 and activity, negative = inhibition results from PubChem BioAssay AID1851 (National Center for Advancing Translational Sciences (NCATS), 2009).

Several values for one entry are separate records, joined by “and”; a condition that tells them apart may be missing. Identical values can stand only once. In all, about 16,000 compounds went through this assay and about 5,800 (36%) were called active. About 23% were inconclusive and are not listed. The call rests on the fitted dose curve; in most records, active means well fitted curve in the direction sought with a large enough effect; inconclusive means small, poorly fitted or top-dose-only effect, or effect the other way; inactive means no such curve, though single readings can be large or run the other way. The list shows a part of the results.
On the % scale 0 is the no-effect control and ±100 the full control effect.

Chain of Cytochrome P450 2C19 (Homo sapiens) (P33261 whole entry, looked up): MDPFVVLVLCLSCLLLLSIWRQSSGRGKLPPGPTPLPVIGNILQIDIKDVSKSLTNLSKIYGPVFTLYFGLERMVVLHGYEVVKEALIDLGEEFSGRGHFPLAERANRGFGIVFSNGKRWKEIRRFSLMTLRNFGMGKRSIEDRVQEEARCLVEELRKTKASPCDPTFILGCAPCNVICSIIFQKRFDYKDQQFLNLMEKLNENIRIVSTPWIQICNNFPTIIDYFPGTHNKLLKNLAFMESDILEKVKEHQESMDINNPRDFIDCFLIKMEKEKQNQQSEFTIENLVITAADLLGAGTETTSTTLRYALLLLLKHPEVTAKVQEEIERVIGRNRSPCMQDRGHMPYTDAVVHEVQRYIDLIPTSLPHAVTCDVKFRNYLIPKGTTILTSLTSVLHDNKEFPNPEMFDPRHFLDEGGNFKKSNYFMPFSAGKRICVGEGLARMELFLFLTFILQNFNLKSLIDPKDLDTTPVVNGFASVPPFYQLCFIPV

The test addresses Cytochrome P450 2C19 (Homo sapiens) (UniProt P33261). Briefly: Cytochrome panel assay with activity outcomes. The following applies: recombinant CYP, pro-luciferin dealkylation, luminescence, p450-cyp2c19; series mostly up to 57.1 µM.
On to `CN1CCN(c2ncncc2-c2ccc(N(C)C)cc2)CC1`, for which the half-maximal activity concentration (AC50) (in general, the midpoint of the concentration-response curve, whichever way the signal moves) was 10 µM (active).
Still for that read-out and setting: to `O=c1c(-c2ccc(F)cc2)nc2cnc(N3CCNCC3)nc2n1Cc1cccs1` belongs 15.8 µM (active); to `C/C(CCC(=O)OC[C@@H]1O[C@H](C#Cc2ccccc2)C=C[C@@H]1Oc1ccc(C)cc1)=N/O[C@@H](C)CN1CCCc2nc(C)c(C)cc21`, 3.16 µM (active); to `COc1ccc(C2CC(=O)c3cnc(Nc4cc(C)cc(C)c4)nc3C2)cc1` (stereo unspecified), 11.2 µM (active).
As for `COC(=O)c1nn(-c2ccccc2)c(=O)cc1Oc1ccccc1`, the half-maximal activity concentration (AC50) is 14.1 µM (active).
Regarding `CN1CCc2cc(Cl)c(O)cc2[C@@H](c2ccccc2)C1`, the AC50 entry is “inactive”.
For `Cc1ccc(C(C(=O)NC2CCCCC2)N(CC2CCCO2)C(=O)CNC(=O)c2cccs2)cc1` (stereo unspecified), the concentration at half-maximal activity (AC50) was 10 µM (active).
The same measure, in the same setting: for `O=c1c(CCc2ccccc2)nc2cncnc2n1-c1ccccc1` the value was 10 µM (active).
As for `CC(NC(=O)CCSc1nc(-c2ccco2)cc(C(F)(F)F)n1)c1ccccc1` (stereo unspecified), the concentration at half-maximal activity (AC50) is 1.41 µM (active).
As to `Cn1c2c(c(=O)n(C)c1=O)CN(CCN1CCNCC1)CN2`, the AC50 entry was “inactive”.
With `COc1cc(-c2nnc(SCC3(c4ccccc4)OCCO3)o2)cc(OC)c1OC`, the AC50 was 1.12 µM (active).
Take `O=C(CCS(=O)(=O)c1cccc2nsnc12)NC1CCCCC1`: the AC50 was 11.2 µM (active).
Consider `CCCCS(=O)(=O)NC1=NCN(Cc2ccco2)CN1`, for which the AC50 result is “inactive”.
On to `N=c1sccn1CC(=O)Nc1cccc(Oc2ccccc2)c1`, for which the AC50 is 15.8 µM (active).
With `Cc1ccc(CONC(=O)/N=C/N(C)C)cc1`, the AC50 is 4.47 µM (active).
On to `COCCN(C(=O)C(C)C)c1nnc(-c2ccc(C)cc2)s1`, for which the concentration at half-maximal activity (AC50) is 7.94 µM (active).
Regarding `c1nc(NC2CCNCC2)c2cc(-c3ccoc3)ccc2n1`, the AC50 entry is “inactive”.
Regarding `CCCNC(=S)Nc1ccc(Br)cc1`, the AC50 is 7.94 µM (active).
Same read-out and setting: for `Cc1ccccc1-c1nccc(NCc2cccnc2)n1` the value was 5.01 µM (active); for `CCOC(=O)c1c(NC(C)=O)sc2c(OC)cccc12`, “inactive”.
As for `CCCCNC(=O)C(=O)NC(C)CCc1ccccc1` (stereo unspecified), the concentration at half-maximal activity (AC50) is 14.1 µM (active).
For `CC(=O)SC[C@@H](Cc1ccccc1)C(=O)NCC(=O)OCc1ccccc1`, the concentration at half-maximal activity (AC50) was 0.126 µM (active).
Regarding `COc1ccc(CCn2c(=N)c(C(=O)NCc3ccco3)cc3c(=O)n4ccccc4nc32)cc1`, the AC50 is 11.2 µM (active).
Regarding `O=C(c1cc(-c2ccc(Cl)cc2Cl)on1)N1CCN(C(=O)c2ccco2)CC1`, the concentration at half-maximal activity (AC50) was 3.16 µM (active).
Take `COc1ccc2c(c1)c(CC(=O)O)c(C)n2C(=O)c1ccc(Cl)cc1`: the AC50 entry was “inactive”.
For `CCc1cccc2c(C=C(C#N)C#N)cn(CC(=O)N3CCCC3)c12`, the AC50 result was “inactive”.
Turning to `COc1ccccc1-c1nc(NCCN2CCOCC2)c2ccccc2n1`, the AC50 result was “inactive”.
For the compound `Cn1cccc1C(=O)N1CCC2(CCCN(c3ccccc3)C2)CC1`, the AC50 was 7.94 µM (active).
`CCOC(=O)C1=C(C)NC(C)=C(C(=O)OC)[C@@H]1c1cccc([N+](=O)[O-])c1`: the AC50 was 0.126 µM (active).
Regarding `Cc1nn(C)c(Cl)c1NC(=O)OCc1ccc(F)cc1`, the AC50 is 7.08 µM (active).
Take `CSc1ccc(NC(=O)NCCN2CCc3ccccc3C2)cc1`: the concentration at half-maximal activity (AC50) was 15.8 µM (active).
Regarding `Cc1ccc(C)c(-c2cc(C(=O)Nc3nccs3)c3ccccc3n2)c1`, the AC50 is 10 µM (active).
Take `O=C(NC1(C(F)(F)F)NC(=O)N(Cc2cccnc2)C1=O)c1ccccc1` (stereo unspecified): the half-maximal activity concentration (AC50) was 15.8 µM (active).
For `CCNc1ncc2nc(-c3cn(C)c4ccccc34)c(=O)n(Cc3cccc(OC)c3)c2n1`, the AC50 entry was “inactive”.
Regarding `CC[C@H](Cc1c(I)cc(I)c(N)c1I)C(=O)O`, the AC50 entry was “inactive”.
On the same count and under the same terms, to `COC(=O)[C@@]1(Cc2ccccc2)[C@H]2c3cc(C(=O)N4CCCC4)n(Cc4c(CO)[nH]cc(C)c4=O)c3C[C@H]2CN1C(=O)c1ccccc1` belongs 10 µM (active).
As to `CCN1C(=O)[C@H]2[C@H]3[C@H](O)[C@H](O)C/C(=N/O[C@@H]4O[C@@H](COC(C)=O)[C@@H](OC(C)=O)[C@@H](OC(C)=O)[C@H]4OC(C)=O)[C@H]3CC[C@@H]2C1=O`, the activity, negative = inhibition is 16.6% [at 11.4 µM] (inactive).
Still for that read-out and setting: to `COC(=O)C/C=C\[C@@H](C)[C@@H](/C=N\OCC[C@H]1C=C[C@H](OC(C)=O)[C@@H](COC(C)=O)O1)NS(=O)(=O)c1ccc(C)cc1` belongs -2.17% [at 11.4 µM] (inactive).
`COc1ccc(C(=O)NNC(=O)Cc2ccc(-c3ccccc3)cc2)cc1OC`: the AC50 entry is “inactive”.
`N#CCCn1c(=O)c(-c2cccc(C#N)c2)nc2cnc(Oc3ccccc3)nc21`: the AC50 entry is “inactive”.
For the compound `Clc1ccccc1-c1nc(-n2ccnc2)c2ccccc2n1`, the AC50 was 7.94 µM (active).
Take `Cc1cccc(C)c1OCC(O)CNC(C)(C)C` (stereo unspecified): the AC50 entry is “inactive”.
`CC(C(=O)NC1CCCC1)N(C(=O)c1snc(C(N)=O)c1N)c1ccc2c(c1)OCCO2` (stereo unspecified): the AC50 is 15.8 µM (active).
As for `CCN(CC)c1ccc2c(c1)OC(N)=C(C#N)C2c1cccnc1` (stereo unspecified), the concentration at half-maximal activity (AC50) is 0.891 µM (active).
On to `O=C(O)c1cccc(C(=O)O)c1S(=O)Cc1ccccc1` (stereo unspecified), for which the activity, negative = inhibition is 41.5% [at 11.4 µM] (inactive).
`COC(=O)C(Cc1ccc(OC(=O)c2ccc(Cl)cc2)cc1)N1Cc2ccccc2C1=O` (stereo unspecified): the AC50 was 2.82 µM (active).
Take `CC(C)/C(=N/[N+](C)(C)C)c1ccccc1`: the activity, negative = inhibition was 18.6% [at 11.4 µM] (inactive).
In the case of `COc1cc2c(cc1NC(=O)c1cc(-c3cccnc3)nc3ccc(C)cc13)oc1ccccc12`, the concentration at half-maximal activity (AC50) is 3.55 µM (active).
For the compound `C=CCc1cccc(C2Nc3ccccc3C(=O)N2O)c1O` (stereo unspecified), the AC50 is 1.58 µM (active).
With `CS(=O)(=O)N1CCC2(CC1)CN(c1ncccn1)C2`, the AC50 entry is “inactive”.
Take `COc1cccc(Nc2ncc3nc(CCc4ccccc4)c(=O)n(CCC#N)c3n2)c1`: the AC50 entry was “inactive”.
On to `CN(C)C(=O)CN(c1ccc2c(c1)OCO2)S(C)(=O)=O`, for which the AC50 result is “inactive”.
On to `Cc1cc2c(nc1C)CCCN2C[C@H](O)CN1CCCc2nc(-c3ccc(Br)cc3)ccc21`, for which the activity, negative = inhibition was -41.3% [at 11.4 µM] (inactive) and -36.7% [at 11.4 µM] (inactive).
For `Cn1cc(-c2nc3cnc(Oc4ccccc4)nc3n(C)c2=O)c2ccccc21`, the AC50 entry is “inactive”.
In the case of `O=c1c(-c2ccccc2)c(O)c2cccc3c2n1CCC3`, the AC50 result was “inactive”.
With `Cc1ccc(NC(=O)Nc2ncccc2C)cc1`, the concentration at half-maximal activity (AC50) is 15.8 µM (active).
With `C=CCSC[C@@H]1Nc2cc(Cl)c(S(N)(=O)=O)cc2S(=O)(=O)N1`, the activity, negative = inhibition is 7.79% [at 25.6 µM] (inactive).
With `N#CCSc1nc2cc(C(=O)N3CCCC3)ccc2c(=O)n1Cc1ccccc1`, the AC50 is 11.2 µM (active).
As to `COc1ccc(CCNC(=O)c2ccccc2NC(=O)c2ccco2)cc1OC`, the AC50 was 11.2 µM (active).
Turning to `O=C(O)[C@@H]1[C@@H](C(=O)NCc2ccccn2)[C@@H]2C=C[C@@H]1O2`, the activity, negative = inhibition was 36% [at 11.4 µM] (inactive).
For `N#Cc1ccccc1Sc1ccccc1N`, the AC50 was 2.82 µM (active).
Take `Oc1c(Cl)cc(CN(Cc2cc(Cl)c(O)c(Cl)c2)C2CCCCC2)cc1Cl`: the activity, negative = inhibition is -4.32% [at 11.4 µM] (inactive).
Consider `Cc1nn(-c2ccccc2)c(N2CCCCC2)c1/C=N/O`, for which the AC50 entry was “inactive”.
Consider `CC(C)C(=O)NCCc1nc2ccccc2n1CCCOc1ccc(Cl)cc1`, for which the AC50 is 2 µM (active).
For the compound `Cc1ccc(C(=O)NC(=S)NCC2CCCO2)cc1` (stereo unspecified), the half-maximal activity concentration (AC50) was 6.31 µM (active).
On the same count and under the same terms, to `O=C(CSc1nnc(COc2ccccc2)n1-c1ccccc1)c1ccccc1` belongs 3.98 µM (active).
For the compound `Cc1ccc(S(=O)(=O)ON=C2CCN(S(=O)(=O)c3ccccc3)CC2)cc1`, the AC50 entry was “inactive”.
As to `Cc1cnc(CNc2nc(-c3ccccc3C)nc3ccccc23)cn1`, the AC50 result is “inactive”.
For the compound `CCc1cc2c(nc1CC)CCN(CC/C(C)=N/O[C@@H](C)c1cn([C@@H]3COC[C@@H]3O)nn1)C2`, the activity, negative = inhibition was 14.6% [at 11.4 µM] (inactive).
Turning to `O=C(Nc1ccc2ncccc2c1)Nc1ccc2ncccc2c1`, the activity, negative = inhibition was 14.5% [at 11.4 µM] (inactive).
Turning to `C[N+]1(NCC[N@@+]2(C)CCc3ccccc3C2)CCCCC1`, the activity, negative = inhibition was 13.4% [at 11.4 µM] (inactive).
With `C[N+](C)(C)CCCCCC[N+](C)(C)C`, the AC50 result was “inactive”.
On to `Fc1cccc(F)c1C(Nc1nncs1)Nc1nncs1`, for which the activity, negative = inhibition was 7.56% [at 11.4 µM] (inactive).
On to `O=[N+]([O-])c1cc(F)c(N2CCOCC2)cc1N1CCCCC1`, for which the AC50 is 3.98 µM (active).
Consider `Cc1noc(C)c1C(=O)N1CCC2(CCCN(Cc3ccccc3)C2)CC1`, for which the AC50 entry is “inactive”.
As for `Nc1nc(Br)c2c(F)cccc2c1-c1ccc(Cl)cc1`, the AC50 is 1.26 µM (active).
`Cc1cc2[nH]c(=O)c3ccccc3n2n1`: the AC50 entry was “inactive”.
Take `CCNc1ncc2nc(-c3ccc(OC)cc3)c(=O)n(Cc3cccs3)c2n1`: the AC50 entry is “inactive”.
On the same count and under the same terms, to `CCOC(=O)c1c2ccc(OCC(=O)N/N=C/c3ccc(Cl)cc3)cc2n2ccccc12` belongs 2.51 µM (active).
`COc1ccc(/C=N/NC(=S)NC2CCS(=O)(=O)C2)cc1OC` (stereo unspecified): the AC50 result is “inactive”.
`COc1ccccc1C(=O)Nc1cc2c(ccc3ccccc32)oc1=O`: the AC50 entry was “inactive”.
The same measure, in the same setting: to `Cc1cc(NC(=O)C2CCCCC2)nc2c1c(=O)oc1ccccc12` belongs 8.91 µM (active).
For `O=C1[C@H]2[C@H]3[C@H](O)[C@H](O)C/C(=N/OC[C@@H](O)COCc4ccco4)[C@@H]3CC[C@@H]2C(=O)N1C1CCCCC1`, the activity, negative = inhibition is 9.78% [at 11.4 µM] (inactive).
Take `O=c1c(-c2nc3ccccc3s2)cccn1Cc1ccccc1`: the concentration at half-maximal activity (AC50) was 2 µM (active).
In the case of `Cc1cc(C)c(S(=O)(=O)N2CCN(c3ccc([N+](=O)[O-])c(NCC4CCCO4)c3)CC2)c(C)c1` (stereo unspecified), the half-maximal activity concentration (AC50) is 3.16 µM (active).
Take `CC(C)C[C@H](NC(=O)N1CCCCCC1)C(=O)N[C@H](Cc1cn(C)c2ccccc12)C(=O)N[C@H](Cc1ccccn1)C(=O)O`: the AC50 entry is “inactive”.
For `CC(C)=CCC/C(C)=C/CO/N=C1/C[C@@H](O)[C@@H](O)[C@@H]2[C@@H]3C(=O)N(C[C@@H]4CCCO4)C(=O)[C@H]3CC[C@H]12`, the activity, negative = inhibition was -12% [at 11.4 µM] (inactive).
Regarding `COc1ncc2nc(-c3cn(C)c4ccccc34)c(=O)n(CCC#N)c2n1`, the AC50 entry is “inactive”.
`CC(C)NC(=O)N1CC2(CCN(C(=O)c3cc(C(F)(F)F)cc(C(F)(F)F)c3)CC2)C1`: the AC50 entry was “inactive”.
For `COc1ccccc1CN1CCCC2(CCN(C(C)=O)CC2)C1`, the AC50 result was “inactive”.
Same read-out and setting: to `Cc1cc2cc3c(C)cc(=O)oc3c(C)c2o1` belongs “inactive”.
Consider `O=C(O)/C=C(/C(=O)O)[C@]12CCN3CC4=CCO[C@@H]5CC(=O)N[C@@H]1[C@H]5[C@H]4C[C@H]32`, for which the activity, negative = inhibition was -10% [at 11.4 µM] (inactive).
`O=C(Nc1ccccc1)N1CCC2(CCNCC2)CC1`: the AC50 entry was “inactive”.
Still for that read-out and setting: for `COCCNc1ncnc2ccc(-c3ccccc3OC)cc12` the value was 5.01 µM (active).
For `O=C1c2ccccc2C(=O)N1CC1c2ccccc2CCN1S(=O)(=O)c1ccccc1` (stereo unspecified), the half-maximal activity concentration (AC50) was 2 µM (active).
For `Cc1ccc(C(=N)c2ccccc2Cc2cccc3ccccc23)c2ccccc12`, the AC50 was 1.26 µM (active).
